# Laboratory results: PubChem BioAssay (Tox21)
# Values joined by “and” are separate entries in the source; they are usually repeats but may differ in a detail not shown here. Equal values may be shown once. Inconclusive results are not listed. Entries that show only a call come without a potency. A structure can be active in one record and inactive in another. Active and inactive are the calls of the source. Unless noted, calls come from the whole dose curve; as a rule, active = well fitted curve in the direction sought with a large enough effect in the repeat runs; inconclusive = weak or mixed curves; inactive = no such curve, though single readings can be large; an effect the other way counts as inactive or inconclusive.
# What was measured:
# [1] = qHTS assay to identify small molecule agonists of the peroxisome proliferator-activated receptor delta (PPARd) signaling pathway - cell viability counter screen (AID 743211); note: nearly all actives have a fitted effect of over 55% in size; note: potency is the fitted concentration of half-maximal effect
# Procedure, shortened: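 Following 5 h plating at 37 C and 5% CO2, PPARd UAS-bla HEK293H cells took up test compounds for 17 h. Viability was quantified by luminescence 30 min after CellTiter-Glo addition at room temperature.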
# [2] = molecular target: Peroxisome proliferator-activated receptor delta (Homo sapiens) (UniProt Q03181); experiment: qHTS assay to identify small molecule agonists of the peroxisome proliferator-activated receptor delta (PPARd) signaling pathway (AID 743212; calls by dose curve)
# Chain of Peroxisome proliferator-activated receptor delta (Homo sapiens) (Q03181 whole entry, looked up): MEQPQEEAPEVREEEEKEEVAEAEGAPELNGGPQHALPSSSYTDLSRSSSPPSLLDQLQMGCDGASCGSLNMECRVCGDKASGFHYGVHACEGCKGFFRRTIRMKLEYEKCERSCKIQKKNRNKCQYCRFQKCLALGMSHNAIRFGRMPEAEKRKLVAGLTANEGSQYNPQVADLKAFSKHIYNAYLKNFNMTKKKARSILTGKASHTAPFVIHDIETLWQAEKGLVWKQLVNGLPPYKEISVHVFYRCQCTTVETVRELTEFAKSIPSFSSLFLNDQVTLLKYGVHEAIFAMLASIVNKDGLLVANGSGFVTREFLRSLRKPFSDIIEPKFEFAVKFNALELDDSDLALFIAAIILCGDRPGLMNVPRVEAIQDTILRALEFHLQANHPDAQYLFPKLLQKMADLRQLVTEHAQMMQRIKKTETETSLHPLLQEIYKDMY
# Procedure, shortened: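 Quantitative high-throughput agonist screen in a HEK293H beta-lactamase reporter line under UAS control. Compounds in DMSO, at 37 C. Fluorescence read after 2 h with FRET substrate at room temperature.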
# [3] = qHTS assay to identify small molecule antagonists of the peroxisome proliferator-activated receptor delta (PPARd) signaling pathway - cell viability counter screen (AID 743213); note: nearly all actives have a fitted effect of over 50% in size
# Procedure, shortened: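 PPARd-bla HEK293H cells were treated with compounds plus agonist L165041 (300 nM final) for 17 h at 37 C. Viability was then read in the same wells by CellTiter-Glo luminescence after 30 min at room temperature.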
# [4] = molecular target: Peroxisome proliferator-activated receptor delta (Homo sapiens) (UniProt Q03181); experiment: qHTS assay to identify small molecule antagonists of the peroxisome proliferator-activated receptor delta (PPARd) signaling pathway (AID 743215; active = well fitted inhibition curve with a large enough effect in the signal ratio in the repeat runs, not every such curve was filed as active; the % refers to the signal ratio;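 note: cells stimulated with agonist L165041 at 300 nM final during compound exposure; series mostly up to about 62 µM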)
# Procedure, shortened: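 HEK293H UAS-bla, PPARd; agonist L165041 300 nM final with cpd in DMSO; 37 C 17 h; FRET substrate, RT 2 h; fluorescence intensity.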
# [5] = qHTS assay to identify small molecule agonists of the farnesoid-X-receptor (FXR) signaling pathway - cell viability counter screen (AID 743218); note: nearly all actives have a fitted effect of over 45% in size; note: potency is the fitted concentration of half-maximal effect
# Procedure, shortened: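 Parallel cytotoxicity test: compound-treated (16 h, 37 C) HEK 293T FXR-bla reporter cells were lysed with CellTiter-Glo and luminescence recorded.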
# [6] = qHTS assay to identify small molecule antagonists of the farnesoid-X-receptor (FXR) signaling pathway - cell viability counter screen (AID 743221; active = well fitted cell-killing curve with a large enough effect in the repeat runs, not every such curve was filed as active; note: nearly all actives have a fitted effect of over 50% in size)
# Procedure, shortened: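 Compound effects on cell number were measured as CellTiter-Glo luminescence in HEK 293T cells expressing FXR-UAS-bla, after 16 h at 37 C with 50 uM CDCA (final).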
# [7] = molecular target: Vitamin D3 receptor (Homo sapiens) (UniProt P11473); experiment: qHTS assay to identify small molecule agonists of the vitamin D receptor (VDR) signaling pathway (AID 743222; calls by dose curve)
# Chain of Vitamin D3 receptor (Homo sapiens) (P11473 whole entry, looked up): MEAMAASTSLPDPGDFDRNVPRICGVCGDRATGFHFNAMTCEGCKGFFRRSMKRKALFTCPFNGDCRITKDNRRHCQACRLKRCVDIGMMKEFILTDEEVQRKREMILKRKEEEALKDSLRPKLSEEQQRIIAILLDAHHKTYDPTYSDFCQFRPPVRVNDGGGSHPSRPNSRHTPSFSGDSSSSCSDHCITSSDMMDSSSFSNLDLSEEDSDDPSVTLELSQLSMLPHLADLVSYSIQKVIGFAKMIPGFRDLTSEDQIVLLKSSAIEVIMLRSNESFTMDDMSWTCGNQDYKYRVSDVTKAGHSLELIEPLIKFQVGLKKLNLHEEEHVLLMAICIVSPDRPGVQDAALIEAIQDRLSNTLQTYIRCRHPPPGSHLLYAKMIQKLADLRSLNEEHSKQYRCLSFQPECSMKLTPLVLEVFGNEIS
# Procedure, shortened: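 In VDR-bla cells, compound-induced beta-lactamase expression is quantified by FRET substrate fluorescence. Treatment lasts 16 h at 37C; substrate develops 2 h at room temperature.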
# [8] = molecular target: Bile acid receptor (Homo sapiens) (UniProt Q96RI1); experiment: qHTS assay to identify small molecule antagonists of the farnesoid-X-receptor (FXR) signaling pathway (AID 743217; active = well fitted inhibition curve with a large enough effect in the signal ratio in the repeat runs, not every such curve was filed as active; the % refers to the signal ratio; note: potency is the fitted concentration of half-maximal effect)
# Chain of Bile acid receptor (Homo sapiens) (Q96RI1 whole entry, looked up): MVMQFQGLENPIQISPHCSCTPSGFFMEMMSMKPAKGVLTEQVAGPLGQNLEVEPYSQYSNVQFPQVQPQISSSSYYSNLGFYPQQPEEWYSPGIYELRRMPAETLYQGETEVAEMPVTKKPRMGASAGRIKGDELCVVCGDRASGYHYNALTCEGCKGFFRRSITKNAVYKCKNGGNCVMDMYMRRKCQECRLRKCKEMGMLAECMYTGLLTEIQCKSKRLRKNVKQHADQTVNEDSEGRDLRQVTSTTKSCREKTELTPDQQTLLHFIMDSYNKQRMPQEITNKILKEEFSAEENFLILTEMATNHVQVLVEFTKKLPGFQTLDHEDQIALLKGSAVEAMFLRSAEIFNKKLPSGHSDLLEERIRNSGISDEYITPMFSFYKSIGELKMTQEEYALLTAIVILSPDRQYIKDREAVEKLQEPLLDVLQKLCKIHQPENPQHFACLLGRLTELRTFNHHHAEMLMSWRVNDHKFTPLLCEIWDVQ
# Procedure, shortened: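 GeneBLAzer FXR-UAS-bla HEK 293T, CDCA-stimulated (50 uM final). Compound treatment 16 h, 37 °C. Detection: beta-lactamase cleavage of B/G FRET substrate, fluorescence.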
# [9] = molecular target: Vitamin D3 receptor (Homo sapiens) (UniProt P11473); experiment: qHTS assay to identify small molecule antagonists of the vitamin D receptor (VDR) signaling pathway (AID 743223; active = well fitted inhibition curve with a large enough effect in the signal ratio in the repeat runs, not every such curve was filed as active; the % refers to the signal ratio)
# Procedure, shortened: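 Beta-lactamase activity in VDR-bla cells is measured by FRET substrate fluorescence (2 h, room temperature) after cells spend 16 h at 37C with test compound and 3 nM final 1alpha,25-dihydroxyvitamin D3.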
# [10] = molecular target: Bile acid receptor (Homo sapiens) (UniProt Q96RI1); experiment: qHTS assay to identify small molecule agonists of the farnesoid-X-receptor (FXR) signaling pathway (AID 743220; active = well fitted activation curve with a large enough effect in the signal ratio in the repeat runs, not every such curve was filed as active; the % refers to the signal ratio)
# Procedure, shortened: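 Beta-lactamase reporter under UAS control in GeneBLAzer FXR HEK 293T cells (5000/well) measured with LiveBLAzer FRET substrate after 2 h at room temperature. Compound exposure lasted 16 h at 37C.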
Structure (SMILES),Potency [1],outcome [2],Potency [3],Potency [4],Potency [5],Potency [6],outcome [7],Potency [8],outcome [9],outcome [10]
CCOP(O)OCC,inactive,inactive,inactive,inactive,inactive,inactive,inactive,,,
CCc1ccc(C(=O)NN(C(=O)c2cc(C)cc(C)c2)C(C)(C)C)cc1,inactive,inactive,inactive,inactive,,,inactive,54.9 µM (active),inactive,
O=C1C(Cl)C(CCl)CN1c1cccc(C(F)(F)F)c1 (configuration not stated),inactive,inactive,inactive,inactive,inactive,inactive,inactive,,,
COC(=O)c1cncn1C(C)c1ccccc1 (configuration not stated),inactive,inactive,inactive,inactive,inactive,inactive,,,,
C#CCOC(C(=O)OCCN(C)C)(c1ccccc1)c1ccccc1,inactive,inactive,inactive,inactive,,inactive,inactive,,,
Cl/C=C\Cl,inactive,inactive,inactive,inactive,,,inactive,,inactive,
Clc1ccc(C2(Cn3cncn3)CC(Br)CO2)c(Cl)c1 (configuration not stated),inactive,inactive,inactive,inactive,inactive,inactive,inactive,,inactive,inactive
II,inactive,inactive,inactive,inactive,inactive,,inactive,,inactive,
O=C(Nc1ccccc1)Nc1cnns1,inactive,inactive,inactive,inactive,,,inactive,inactive,,inactive
OC(c1ccc(Cl)cc1)(c1ccc(Cl)cc1)c1cccnc1,54.9 µM (active),inactive,inactive,inactive,inactive,,inactive,,inactive,inactive
N#CCc1ccccc1,inactive,inactive,inactive,inactive,inactive,inactive,inactive,,inactive,
[O-][Cl+]O,inactive,inactive,inactive,inactive,inactive,,inactive,,,
C[C@]12CC[C@H]3[C@@H](CCC4=CC(=O)CC[C@@H]43)[C@@H]1CC[C@@H]2OC(=O)CCC1CCCCC1,inactive,inactive,inactive,inactive,inactive,inactive,inactive,,inactive,
O=C(O)c1ccccc1C(=O)Nc1cccc2ccccc12,inactive,inactive,inactive,,,,inactive,inactive,inactive,inactive
ClCc1ccccc1,inactive,inactive,inactive,inactive,,,inactive,,inactive,
N#C/C(N)=C(/N)C#N,inactive,inactive,inactive,,inactive,,inactive,inactive,,inactive
Cc1ccccc1CCl,inactive,inactive,inactive,,inactive,inactive,inactive,,,
C(=NC1CCCCC1)=NC1CCCCC1,inactive and 21.9 µM (active),inactive,inactive,,11 µM (active),inactive,inactive,,,inactive
O=Cc1ccc2c(c1)OCO2,inactive,inactive,inactive,,inactive,inactive,inactive,inactive,,inactive
C=CCCl,inactive,inactive,inactive,,inactive,inactive,inactive,,,
CCCN(CCCl)c1c([N+](=O)[O-])cc(C(F)(F)F)cc1[N+](=O)[O-],inactive,inactive,inactive,,inactive,inactive,inactive,inactive,inactive,inactive
ClP(Cl)(Cl)(Cl)Cl,inactive,inactive,inactive,,,inactive,inactive,inactive,inactive,inactive
CC(=O)c1cc2c(cc1C)C(C)(C)C(C)CC2(C)C (configuration not stated),inactive,inactive,inactive,,inactive,,,,inactive,inactive
CNP(=O)(OC)Oc1ccc(C(C)(C)C)cc1Cl (configuration not stated),inactive,inactive,inactive,,inactive,inactive,inactive,,,
CCCN(CCC)c1c([N+](=O)[O-])cc(S(C)(=O)=O)cc1[N+](=O)[O-],inactive,inactive,inactive,,inactive,inactive,,,,
N#Cc1ccc(Cl)cc1,inactive,inactive,inactive,,inactive,inactive,inactive,,inactive,
O=S(=O)(Cl)c1ccccc1,inactive,inactive,inactive,,,,inactive,inactive,inactive,inactive
COc1nn(C(=O)NS(=O)(=O)c2ccccc2OC(F)(F)F)c(=O)n1C,inactive,inactive,inactive,,inactive,inactive,inactive,inactive,,inactive
CCO[C@H]1O[C@@H]2OC3(C)CC[C@H]4[C@H](C)CC[C@@H]([C@H]1C)[C@@]24OO3,inactive,inactive,inactive,,,,inactive,inactive,inactive,inactive
